Measurements from PubChem BioAssay (NCI).
The panel holds about 83,000 compounds, 20% with a hit somewhere; the sample as a whole holds those more often.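 Method: cells in 96-well plates; compound added at one concentration; 48 h incubation; percent growth measured; values under 10 scored active.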 Activity calls are given as the source filed them.

How the values were obtained:
Experiment in all cases: NCI-60 one-dose screen, 48 h (100 = growth as untreated, 0 = no growth, -100 = all killed)
Conditions in all cases: 10 µM unless noted
NCI-H23 lung = test system: NCI-H23 lung
NCI-H226 lung = test system: NCI-H226 lung
NCI-H322M lung = test system: NCI-H322M lung
HOP-62 NSCLC = test system: HOP-62 NSCLC
NCI-H460 lung = test system: NCI-H460 lung
HOP-92 NSCLC = test system: HOP-92 NSCLC
NCI-H522 lung = test system: NCI-H522 lung
A549/ATCC NSCLC = test system: A549/ATCC NSCLC
786-0 renal = test system: 786-0 renal
COLO 205 colon = test system: COLO 205 colon

Measured: growth

CNC(=O)c1cc(Oc2ccc3nc(NC(=O)c4ccc5ncccc5c4)sc3c2)ccn1
inactive: NCI-H23 lung 92.7% | NCI-H226 lung 68.6% | NCI-H322M lung 99% | HOP-62 NSCLC 112% | NCI-H460 lung 98.6% | HOP-92 NSCLC 110% | NCI-H522 lung 54.3% | A549/ATCC NSCLC 76.5% | 786-0 renal 98.4% | COLO 205 colon 95.8%

CCCc1cc2cc(-n3nc(C)c4c3CC(C)(C)CC4=O)cc(NC3CCSCC3)c2c(=O)[nH]1
inactive: NCI-H23 lung 36.8% | NCI-H226 lung 90.2% | NCI-H322M lung 63.4% | HOP-62 NSCLC 45.9% | NCI-H460 lung 66.5% | HOP-92 NSCLC 93.2% | NCI-H522 lung 47.7% | A549/ATCC NSCLC 49.1% | 786-0 renal 66.8% | COLO 205 colon 41.9%

Cn1cc(-c2nnc(-c3cn(C)c4ncccc34)o2)c2ccccc21
inactive: NCI-H23 lung 51.3% | NCI-H226 lung 64.9% | NCI-H322M lung 75.8% | HOP-62 NSCLC 32.6% | NCI-H460 lung 23.7% | NCI-H522 lung 21.3% | A549/ATCC NSCLC 36% | 786-0 renal 59.7% | COLO 205 colon 25.7%
active: HOP-92 NSCLC 7.94%

COc1ccc2[nH]c(C(=O)N3CCN(C(=O)OCc4ccc5c(Br)cc(Br)c(O)c5n4)CC3)cc2c1
active: NCI-H23 lung -78.2% | NCI-H226 lung -84.3% | NCI-H322M lung -87.1% | HOP-62 NSCLC -67% | NCI-H460 lung -60.3% | HOP-92 NSCLC -83.9% | NCI-H522 lung -78.4% | A549/ATCC NSCLC -79.5% | 786-0 renal -93% | COLO 205 colon -83.1%

Clc1ccc(/C=N/Nc2nc3ccccc3s2)c(Cl)c1
inactive: NCI-H23 lung 90.4% | NCI-H226 lung 100% | NCI-H322M lung 93.4% | HOP-62 NSCLC 87.9% | NCI-H460 lung 41.8% | HOP-92 NSCLC 44.6% | NCI-H522 lung 97.2% | A549/ATCC NSCLC 73.7% | 786-0 renal 90.7% | COLO 205 colon 88.4%

CCCn1ccnc1C(O)c1ccc(OCc2ccccc2)c(OC)c1 (stereo not drawn)
inactive: NCI-H23 lung 90.7% | NCI-H226 lung 97.4% | NCI-H322M lung 90.1% | HOP-62 NSCLC 87.5% | NCI-H460 lung 103% | HOP-92 NSCLC 68.1% | NCI-H522 lung 66.1% | A549/ATCC NSCLC 97.7% | 786-0 renal 96.6% | COLO 205 colon 93.2%

Cc1cc(C)c(O)c(CNCCCCCCNCc2cc(C)cc(C)c2O)c1
inactive: NCI-H23 lung 56% | NCI-H226 lung 81.6% | HOP-62 NSCLC 17.6% | HOP-92 NSCLC 12.1% | A549/ATCC NSCLC 32% | 786-0 renal 54.5%
active: NCI-H322M lung -12.6% | NCI-H460 lung -62.6% | NCI-H522 lung -13% | COLO 205 colon -72.8%

CNC(=O)c1cc(Oc2cccc3nc(NC(=O)Nc4cc(C(F)(F)F)cc(C(F)(F)F)c4)ccc23)ccn1
active: HOP-62 NSCLC 6.73% | HOP-92 NSCLC -23.7% | 786-0 renal -35.6%
inactive: NCI-H23 lung 50.8% | NCI-H226 lung 43.1% | NCI-H322M lung 25.5% | NCI-H460 lung 34.9% | NCI-H522 lung 24.3% | A549/ATCC NSCLC 18.6% | COLO 205 colon 53.9%

COC(=O)[C@]1(C)CC[C@]2(C)CC[C@]3(C)C(=CC(=O)[C@@H]4[C@@]5(C)CCC(=O)NC(C)(C)[C@@H]5CC[C@]43C)[C@@H]2C1
active: NCI-H23 lung -77.5% [100 µM] | NCI-H226 lung -58.3% [100 µM] | HOP-62 NSCLC -70.8% [100 µM] | NCI-H460 lung -17.2% [100 µM] | HOP-92 NSCLC -85.6% [100 µM] | NCI-H522 lung -73.4% [100 µM] | A549/ATCC NSCLC 9.53% [100 µM] | 786-0 renal -70.9% [100 µM] | COLO 205 colon -51.2% [100 µM]
inactive: NCI-H322M lung 29.1% [100 µM]

O=C(Nc1cc(F)cc2cccnc12)c1cnc(N2CCNCC2)cn1
inactive: NCI-H23 lung 83.4% | NCI-H226 lung 100% | NCI-H322M lung 69.3% | HOP-62 NSCLC 85.2% | NCI-H460 lung 80.6% | HOP-92 NSCLC 49.1% | NCI-H522 lung 54.5% | A549/ATCC NSCLC 88.1% | 786-0 renal 89.1% | COLO 205 colon 13.9%

CN(C)Cc1ccc[nH]1
inactive: NCI-H23 lung 93.2% | NCI-H226 lung 93.3% | NCI-H322M lung 130% | HOP-62 NSCLC 117% | NCI-H460 lung 103% | HOP-92 NSCLC 103% | NCI-H522 lung 67.6% | A549/ATCC NSCLC 99.4% | 786-0 renal 107% | COLO 205 colon 101%

CCOC(=O)c1sc2nc(-c3cc(OC)c(OC)c(OC)c3)nc(N3CCOCC3)c2c1C
active: HOP-92 NSCLC -15%
inactive: NCI-H23 lung 27.6% | NCI-H226 lung 44.7% | NCI-H322M lung 48.2% | HOP-62 NSCLC 77.1% | NCI-H460 lung 17.5% | NCI-H522 lung 12.1% | A549/ATCC NSCLC 28.9% | 786-0 renal 51.8% | COLO 205 colon 26.5%

C[C@]12CCc3c(ccc4cc(O)ccc34)[C@@H]1CC[C@H]2O
inactive: NCI-H23 lung 95.7% | NCI-H226 lung 91.9% | NCI-H322M lung 105% | HOP-62 NSCLC 103% | NCI-H460 lung 102% | HOP-92 NSCLC 84.1% | NCI-H522 lung 88.3% | A549/ATCC NSCLC 108% | 786-0 renal 104% | COLO 205 colon 108%

COc1ccc(/C=C(/C2=NCCN2)n2ccc3ccccc32)cc1
inactive: NCI-H23 lung 100% | NCI-H226 lung 81.5% | NCI-H322M lung 92% | HOP-62 NSCLC 97.1% | NCI-H460 lung 93.1% | HOP-92 NSCLC 56.7% | NCI-H522 lung 85.9% | A549/ATCC NSCLC 99.8% | 786-0 renal 88.8% | COLO 205 colon 83.9%

O=C(CSc1nccc(Nc2ccc(S(=O)(=O)Nc3ccccn3)cc2)n1)c1ccc(Cl)cc1
inactive: NCI-H23 lung 80.3% | NCI-H226 lung 89% | NCI-H322M lung 104% | HOP-62 NSCLC 83.5% | NCI-H460 lung 104% | HOP-92 NSCLC 92.8% | NCI-H522 lung 75.4% | A549/ATCC NSCLC 105% | 786-0 renal 102% | COLO 205 colon 110%

CCN(CC)CCCCCCNc1cccc2cc(Br)cnc12
inactive: NCI-H23 lung 85.7% | NCI-H226 lung 108% | NCI-H322M lung 94.3% | HOP-62 NSCLC 118% | NCI-H460 lung 87.3% | HOP-92 NSCLC 71.6% | NCI-H522 lung 26.7% | A549/ATCC NSCLC 97.8% | 786-0 renal 92.8% | COLO 205 colon 89.9%

O=C1Nc2ccccc2/C1=C/C(=O)c1ccc(N2CCCC2)cc1
inactive: NCI-H23 lung 31.8% | NCI-H226 lung 73.4% | NCI-H322M lung 81.8% | HOP-62 NSCLC 33.4% | HOP-92 NSCLC 40.4% | A549/ATCC NSCLC 54.4% | 786-0 renal 100%
active: NCI-H460 lung 9.75% | NCI-H522 lung -2.44% | COLO 205 colon 8.29%

CCN(CC)c1ccc2cc(C(Nc3ccc(C)cc3)c3nnnn3C(C)(C)C)c(=O)oc2c1 (stereo not drawn)
inactive: NCI-H23 lung 95.1% | NCI-H226 lung 85% | NCI-H322M lung 103% | HOP-62 NSCLC 103% | NCI-H460 lung 91.9% | HOP-92 NSCLC 81% | NCI-H522 lung 82.8% | A549/ATCC NSCLC 85.4% | 786-0 renal 96% | COLO 205 colon 110%

CCOc1ccccc1/C=N\Nc1ccc(S(=O)(=O)c2ccc(N/N=C/c3ccccc3OCC)cc2)cc1
inactive: NCI-H23 lung 95.7% | NCI-H226 lung 79.5% | NCI-H322M lung 92.1% | HOP-62 NSCLC 93% | NCI-H460 lung 98.6% | HOP-92 NSCLC 88.9% | NCI-H522 lung 95.2% | A549/ATCC NSCLC 96.7% | 786-0 renal 103% | COLO 205 colon 114%

CC1Cc2c(Cl)ncnc2N(C)c2ccc(O)cc21 (stereo not drawn)
inactive: NCI-H23 lung 45.7% | NCI-H226 lung 82.2% | NCI-H322M lung 44.2% | HOP-62 NSCLC 53.8% | NCI-H460 lung 84.3% | HOP-92 NSCLC 85.1% | NCI-H522 lung 92.5% | A549/ATCC NSCLC 28.4% | COLO 205 colon 91.7%
active: 786-0 renal -3.93%

COc1cc2c(c(OC)c1OC)-c1ccc(NNC(N)=S)c(=O)cc1[C@@H](NC(C)=O)CC2
active: NCI-H23 lung 5.07% | NCI-H460 lung -3.14% | HOP-92 NSCLC -6.59% | NCI-H522 lung -63.3% | COLO 205 colon -95.6%
inactive: NCI-H226 lung 27.9% | NCI-H322M lung 64.9% | HOP-62 NSCLC 32.7% | A549/ATCC NSCLC 15.7% | 786-0 renal 21.9%

Cc1cc(C)c(S(=O)(=O)/N=c2/n(-c3ccccc3)nc3n2CCN3C2=NCCN2)c(C)c1
inactive: NCI-H23 lung 86.7% | NCI-H226 lung 89% | NCI-H322M lung 87.1% | HOP-62 NSCLC 86.8% | NCI-H460 lung 71.8% | HOP-92 NSCLC 63.9% | NCI-H522 lung 103% | 786-0 renal 89.1%

CCCCN(CCCC)CC(O)c1ccc(OCc2ccccc2)c2ccccc12 (stereo not drawn)
inactive: NCI-H23 lung 61.2% | NCI-H226 lung 104% | NCI-H322M lung 90% | HOP-62 NSCLC 109% | NCI-H460 lung 83.1% | HOP-92 NSCLC 76.6% | NCI-H522 lung 23.7% | A549/ATCC NSCLC 86.1% | 786-0 renal 84.6% | COLO 205 colon 87.9%

CC1=CC[C@@H]2C(C)(C)[C@@H](O)CC[C@@]2(C)[C@@H]1COc1ccc2ccc(=O)oc2c1
inactive: NCI-H23 lung 74.7% | NCI-H226 lung 38.2% | NCI-H322M lung 91.1% | HOP-62 NSCLC 67.2% | NCI-H460 lung 88.6% | HOP-92 NSCLC 51.3% | NCI-H522 lung 25.9% | A549/ATCC NSCLC 43% | 786-0 renal 92.9% | COLO 205 colon 55.3%

Cn1ncc2c(Nc3ccc(O)cc3)nc(Cl)nc21
inactive: NCI-H23 lung 107% | NCI-H226 lung 91.2% | NCI-H322M lung 96.6% | HOP-62 NSCLC 95.8% | NCI-H460 lung 108% | HOP-92 NSCLC 104% | NCI-H522 lung 88% | A549/ATCC NSCLC 96% | 786-0 renal 111% | COLO 205 colon 108%

CCCCC1COc2cccc3c2N1C=C/C3=C\C(=O)n1ccc2ccccc21 (stereo not drawn)
inactive: NCI-H23 lung 76.5% | NCI-H226 lung 84% | NCI-H322M lung 96.4% | HOP-62 NSCLC 79.2% | NCI-H460 lung 88.2% | HOP-92 NSCLC 63.3% | NCI-H522 lung 56% | A549/ATCC NSCLC 78.7% | 786-0 renal 90.1% | COLO 205 colon 91%

COc1ccc(NC(=S)NNc2ccc(-c3ccc(OC)c(OC)c3)nn2)cc1
inactive: NCI-H23 lung 106% | NCI-H226 lung 107% | NCI-H322M lung 96.7% | HOP-62 NSCLC 97.8% | NCI-H460 lung 99.7% | HOP-92 NSCLC 106% | NCI-H522 lung 97.9% | A549/ATCC NSCLC 110% | 786-0 renal 101% | COLO 205 colon 112%
